# Experimental data taken from PubChem BioAssay (Tox21).
# Where “and” joins values, the source holds several entries; their conditions need not be identical. Equal entries are not always repeated. Inconclusive results are not listed. Entries that show only a call come without a potency. Some structures have more than one record in an assay (separate samples or runs), and their calls can disagree. Calls of active or inactive are those of the source. Unless noted, calls follow the shape of the dose curve; as a rule, active = well fitted curve in the direction sought with a large enough effect in the repeat runs; inconclusive = weak or mixed curves; inactive = no such curve, though single readings can be large; an effect the other way counts as inactive or inconclusive.
# What was measured:
# [1] = A CellTox Green Cytotoxicity Assay to monitor cytotoxicity in HEK293 cells - 32 hour (AID 1224881); also: nearly all actives have a fitted effect of over 40% in size; also: potency is read from the fitted curve at half-maximal effect
# Outline: (§1)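 HEK293 cells premixed with CellTox Green dye were seeded at 600 cells/well and left 5 h at 37 C/5% CO2 before pin transfer of 23 nL compound in DMSO. Fluorescence from dye bound to dead-cell DNA was read during 40 h treatment.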
# [2] = A CellTox Green Cytotoxicity Assay to monitor cytotoxicity in HepG2 cells - 0 hour (AID 1224882); also: nearly all actives have a fitted effect of over 35% in size
# Outline: (§2)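 HepG2 cells were seeded together with the CellTox Green dye at 600 cells/well, left 5 h at 37 C/5% CO2, then given compounds in DMSO. Fluorescence from dye bound to dead-cell DNA was read repeatedly over 40 h of treatment at 37 C.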
# [3] = A CellTox Green Cytotoxicity Assay to monitor cytotoxicity in HEK293 cells - 8 hour (AID 1224884); also: nearly all actives have a fitted effect of over 35% in size
# Outline: as §1
# [4] = qHTS RealTime-Glo MT Cell Viability Assay in HepG2 cells - 16 hour (AID 1224885); also: nearly all actives have a fitted effect of over 50% in size; also: potency is read from the fitted curve at half-maximal effect
# Outline: (§3)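 Luminescence read-out: viable HepG2 cells reduce a prosubstrate to a NanoLuc substrate, giving a signal proportional to live cell number. Reads taken at 0, 8, 16, 24, 32 and 40 h of compound exposure at 37 C.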
# [5] = qHTS RealTime-Glo MT Cell Viability Assay in HEK293 cells - 24 hour (AID 1224886); also: nearly all actives have a fitted effect of over 50% in size; also: potency is read from the fitted curve at half-maximal effect
# Outline: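 Nonlytic real-time viability readout: viable cells convert prosubstrate to NanoLuc substrate, giving luminescence proportional to live cell number. HEK293, 600 cells/well, compound added after 5 h, continuous culture at 37 C.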
# [6] = qHTS RealTime-Glo MT Cell Viability Assay in HEK293 cells - 8 hour (AID 1224887); also: nearly all actives have a fitted effect of over 50% in size; also: potency is read from the fitted curve at half-maximal effect
# Outline: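 HEK293 cells mixed with RealTime-Glo reagents (NanoLuc plus cell-permeant prosubstrate) at 600 cells/well, preincubated 5 h at 37 C/5% CO2, then given 23 nL compound in DMSO. Nonlytic luminescence from viable cells was read at 0, 8, 16, 24, 32 and 40 h.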
# [7] = A CellTox Green Cytotoxicity Assay to monitor cytotoxicity in HEK293 cells - 16 hour (AID 1224888); also: nearly all actives have a fitted effect of over 35% in size; also: potency is read from the fitted curve at half-maximal effect
# Outline: as §1
# [8] = qHTS RealTime-Glo MT Cell Viability Assay in HepG2 cells - 0 hour (AID 1224889); also: nearly all actives have a fitted effect of over 50% in size
# Outline: as §3
# [9] = A CellTox Green Cytotoxicity Assay to monitor cytotoxicity in HepG2 cells - 8 hour (AID 1224890); also: nearly all actives have a fitted effect of over 45% in size; also: potency is read from the fitted curve at half-maximal effect
# Outline: as §2
# [10] = qHTS assay to identify small molecule antagonists of the estrogen receptor alpha (ER-alpha) signaling pathway using the BG1 cell line in the presence of 0.1 nM 17-beta-estradiol - cell viability counter screen (AID 1259241); also: nearly all actives have a fitted effect of over 40% in size
# Outline: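 Live-cell protease activity (CellTiter-Fluor fluorescence, 30 min) was read in the same wells after VM7Luc4E2 cells had been exposed to compounds with 0.1 nM 17beta-estradiol for 22 hr at 37C.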
# [11] = qHTS assay to identify small molecule antagonists of the androgen receptor (AR) signaling pathway using the MDA cell line in the presence of 0.5 nM R1881 - cell viability counter screen (AID 1259242); also: nearly all actives have a fitted effect of over 45% in size; also: potency is read from the fitted curve at half-maximal effect
# Outline: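 MDA-kb2 cells (human breast carcinoma, stably carrying MMTV-luciferase reporter) were exposed to compounds with 0.5 nM R1881 (final) for 16 hr at 37C, 0% CO2; viability then read as live-cell protease fluorescence (CellTiter-Fluor, 30 min) in the same wells.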
# [12] = qHTS assay to identify small molecule HDAC inhibitors (AID 1259364); also: top concentration of the series differs between compounds; nearly all actives have a fitted effect of over 45% in size
# Outline: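 Wild-type HCT-116 cells were plated overnight, exposed to compounds for 2 h at 37 °C, then given HDAC-Glo class I/II luminogenic reagent for 30 min at room temperature before luminescence was read.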
# [13] = qHTS assay to identify small molecule HDAC inhibitors - cell viability counter screen (AID 1259365)
# Outline: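 HCT-116 (wild type), 1,500 cells/well, overnight 37C/5% CO2; compound in DMSO 2hr; CellTiter-Glo 30min RT; luminescence read.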
# [14] = qHTS assay to identify small molecule agonists of the sonic hedgehog signaling (Shh) pathway - cell viability counter screen (AID 1259366); also: nearly all actives have a fitted effect of over 50% in size; also: potency is read from the fitted curve at half-maximal effect
# Outline: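 CellTiter-Fluor fluorescence read-out, 1 hr at 37C, added after 23hr compound exposure. Cells: 3T3 Gli1-Luc, an NIH/3T3 clone with stably integrated Gli1-Luc reporter, plated 4hr before compound.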
# [15] = qHTS assay to identify small molecule antagonists of the sonic hedgehog signaling (Shh) pathway - cell viability counter screen (AID 1259367); also: nearly all actives have a fitted effect of over 55% in size
# Outline: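 NIH/3T3-derived Gli1-Luc reporter cells (2,000 per well) rested 4 hr at 37 C, then received DMSO compounds plus conditioned medium. After 23 hr of treatment, CellTiter-Fluor was added for 1 hr at 37C and fluorescence read.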
# [16] = qHTS assay to identify small molecule agonists of the sonic hedgehog signaling (Shh) pathway (AID 1259368; calls by dose curve; also: series mostly up to about 92 µM; nearly all actives have a fitted effect of over 15% in size)
# Outline: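 NIH/3T3-derived 3T3Gli1-Luc cells carrying a stably integrated Gli1 response element–firefly luciferase reporter were plated, left 4 hr at 37 C, then given compounds in DMSO for 24 hr. Luminescence was read 30 min after adding luciferase reagent.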
# [17] = molecular target: Androgen receptor (Homo sapiens) (UniProt P10275); assay: qHTS assay to identify small molecule antagonists of the androgen receptor (AR) signaling pathway using the MDA cell line in the presence of 0.5 nM R1881 (AID 1259243); also: nearly all actives have a fitted effect of over 50% in size
# Chain of Androgen receptor (Homo sapiens) (P10275 whole entry, looked up): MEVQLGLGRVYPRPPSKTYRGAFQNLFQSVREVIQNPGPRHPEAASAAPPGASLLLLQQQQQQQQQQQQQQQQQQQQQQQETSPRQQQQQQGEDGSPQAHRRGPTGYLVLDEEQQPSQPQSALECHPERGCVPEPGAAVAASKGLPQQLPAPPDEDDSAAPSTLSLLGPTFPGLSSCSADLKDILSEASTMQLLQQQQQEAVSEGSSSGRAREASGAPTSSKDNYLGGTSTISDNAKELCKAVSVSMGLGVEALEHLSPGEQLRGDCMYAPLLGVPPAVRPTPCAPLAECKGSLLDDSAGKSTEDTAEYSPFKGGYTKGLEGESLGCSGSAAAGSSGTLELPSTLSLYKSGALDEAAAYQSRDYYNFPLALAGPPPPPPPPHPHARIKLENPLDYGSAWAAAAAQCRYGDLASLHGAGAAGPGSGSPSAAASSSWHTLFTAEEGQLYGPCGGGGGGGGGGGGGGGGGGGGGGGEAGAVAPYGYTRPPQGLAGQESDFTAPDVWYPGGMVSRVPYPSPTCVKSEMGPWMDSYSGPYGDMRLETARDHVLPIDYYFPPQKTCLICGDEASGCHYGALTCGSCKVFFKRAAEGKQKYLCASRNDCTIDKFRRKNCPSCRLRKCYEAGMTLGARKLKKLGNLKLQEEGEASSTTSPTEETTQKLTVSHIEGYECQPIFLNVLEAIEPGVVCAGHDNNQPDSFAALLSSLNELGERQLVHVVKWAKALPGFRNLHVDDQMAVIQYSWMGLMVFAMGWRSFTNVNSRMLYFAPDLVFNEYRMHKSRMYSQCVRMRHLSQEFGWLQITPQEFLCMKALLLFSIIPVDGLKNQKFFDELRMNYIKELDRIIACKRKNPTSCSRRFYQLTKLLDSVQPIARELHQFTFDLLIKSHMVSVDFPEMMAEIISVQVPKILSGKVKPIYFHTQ
# Outline: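 MDA-kb2 human breast carcinoma cells carrying an MMTV-luciferase reporter (AR- and GR-responsive) were plated, rested 5 hr at 37C, dosed with compounds, then stimulated with 0.5 nM R1881 (final) for 16 hr; luminescence was read after ONE-Glo.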
# [18] = molecular target: Estrogen receptor (Homo sapiens) (UniProt P03372); assay: qHTS assay to identify small molecule antagonists of the estrogen receptor alpha (ER-alpha) signaling pathway using the BG1 cell line in the presence of 0.1 nM 17-beta-estradiol (AID 1259244); also: nearly all actives have a fitted effect of over 50% in size; also: potency is read from the fitted curve at half-maximal effect
# Chain of Estrogen receptor (Homo sapiens) (P03372 whole entry, looked up): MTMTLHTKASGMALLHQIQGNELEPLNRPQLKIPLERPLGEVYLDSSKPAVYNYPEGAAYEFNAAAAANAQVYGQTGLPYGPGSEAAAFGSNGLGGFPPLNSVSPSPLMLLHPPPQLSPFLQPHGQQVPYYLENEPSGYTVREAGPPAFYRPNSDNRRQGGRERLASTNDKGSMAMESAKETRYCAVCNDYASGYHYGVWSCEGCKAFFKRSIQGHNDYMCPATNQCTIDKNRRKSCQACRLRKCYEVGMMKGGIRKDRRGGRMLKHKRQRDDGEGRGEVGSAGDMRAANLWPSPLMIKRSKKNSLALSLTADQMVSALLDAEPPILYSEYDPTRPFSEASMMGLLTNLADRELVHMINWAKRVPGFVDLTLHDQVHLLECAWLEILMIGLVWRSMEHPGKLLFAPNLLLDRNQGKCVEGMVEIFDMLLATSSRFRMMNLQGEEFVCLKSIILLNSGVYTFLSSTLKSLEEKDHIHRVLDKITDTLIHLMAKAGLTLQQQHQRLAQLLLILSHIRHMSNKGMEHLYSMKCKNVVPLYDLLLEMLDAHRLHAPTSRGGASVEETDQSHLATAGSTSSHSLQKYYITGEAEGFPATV
# Outline: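 VM7Luc4E2 cells (endogenous full-length ER-alpha, stable 4xERE-luciferase) were grown 5 days in phenol red-free medium with charcoal-stripped FBS, then exposed 22 h at 37C to compounds plus 0.1 nM (final) 17beta-estradiol; ONE-Glo luminescence read-out.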
# [19] = qHTS assay to identify small molecule phospholipidosis (PLD) inducers (AID 1259344; active = well fitted curve in the direction sought with a large enough effect; an effect the other way counts as inactive or inconclusive)
# Outline: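 HepG2 cells on collagen I, attached 4 h at 37 C, were co-treated with compound and LipidTOX Red dye for 24 h at 37 C, then fixed with paraformaldehyde plus Hoechst 33342 and imaged by high-content microscopy for phospholipid accumulation.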
# [20] = A CellTox Green Cytotoxicity Assay to monitor cytotoxicity in HepG2 cells - 32 hour (AID 1224883); also: nearly all actives have a fitted effect of over 50% in size; also: potency is read from the fitted curve at half-maximal effect
# Outline: as §2
Compound,Potency [1],Potency [2],Potency [3],Potency [4],Potency [5],Potency [6],Potency [7],Potency [8],Potency [9],Potency [10],Potency [11],Potency [12],Potency [13],Potency [14],Potency [15],Potency [16],Potency [17],Potency [18],Potency [19],Potency [20]
CC/C=C\CCCCCO,inactive,inactive,inactive,inactive,inactive,inactive,inactive,inactive,inactive,inactive,inactive,inactive,inactive,inactive,inactive,inactive,–,–,–,–
CC1(C)[C@@H](O)CC[C@]2(C)[C@H]3C(=O)C=C4[C@@H]5C[C@@](C)(C(=O)O)CC[C@]5(C)CC[C@@]4(C)[C@]3(C)CC[C@@H]12,inactive,inactive,inactive,inactive,inactive,inactive,inactive,inactive,inactive,inactive,inactive,inactive,inactive,–,–,–,inactive,inactive,inactive,–
CCCCCCCCCCCCCC[N+](C)(C)C,29.9 µM (active) and 48.9 µM (active) and 26.8 µM (active),inactive,–,16.8 µM (active) and 48.9 µM (active),16.8 µM (active) and 21.8 µM (active),53.1 µM (active) and inactive,47.3 µM (active) and 48.9 µM (active) and 47.7 nM (active),inactive,18.8 µM (active) and 54.9 µM (active) and inactive,–,23.5 µM (active),inactive,–,21 µM (active) and 27.3 µM (active) and inactive,inactive,–,–,2.96 µM (active) and 3.85 µM (active) and 26.6 µM (active),inactive,10.6 µM (active) and 17.4 µM (active) and 21.3 µM (active)
CC(=O)OCC=C(C)C,inactive,inactive,inactive,inactive,inactive,inactive,inactive,inactive,inactive,inactive,inactive,inactive,inactive,inactive,inactive,–,inactive,inactive,–,–
CC(C)NC[C@@H](O)COc1ccc(CC(N)=O)cc1,inactive,inactive,–,inactive,inactive,inactive,inactive,inactive,inactive,inactive,inactive,inactive,inactive,inactive,–,inactive,–,inactive,inactive,inactive
